This excerpt belongs to a sample that is enriched for hits.
IDE exosite inh: exo-site inhibitors of human IDE, primary screen, biochemical, fluorescence anisotropy, probe displacement. Insulin-degrading enzyme (Homo sapiens), P14735. purified IDE, FL-6b probe fluorescence polarization; stronger effect = lower value. z-score at 20 µM. actives 6.3% (n = 17,000). AID 1259349, 2017;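 active means z-score of -3 or lower, meaning strong loss of probe binding signal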;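 further: His-tagged human IDE residues 42-1019 made in E. coli with 30 nM FL-6b probe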
Target sequence (P14735 42-1019 limits assumed): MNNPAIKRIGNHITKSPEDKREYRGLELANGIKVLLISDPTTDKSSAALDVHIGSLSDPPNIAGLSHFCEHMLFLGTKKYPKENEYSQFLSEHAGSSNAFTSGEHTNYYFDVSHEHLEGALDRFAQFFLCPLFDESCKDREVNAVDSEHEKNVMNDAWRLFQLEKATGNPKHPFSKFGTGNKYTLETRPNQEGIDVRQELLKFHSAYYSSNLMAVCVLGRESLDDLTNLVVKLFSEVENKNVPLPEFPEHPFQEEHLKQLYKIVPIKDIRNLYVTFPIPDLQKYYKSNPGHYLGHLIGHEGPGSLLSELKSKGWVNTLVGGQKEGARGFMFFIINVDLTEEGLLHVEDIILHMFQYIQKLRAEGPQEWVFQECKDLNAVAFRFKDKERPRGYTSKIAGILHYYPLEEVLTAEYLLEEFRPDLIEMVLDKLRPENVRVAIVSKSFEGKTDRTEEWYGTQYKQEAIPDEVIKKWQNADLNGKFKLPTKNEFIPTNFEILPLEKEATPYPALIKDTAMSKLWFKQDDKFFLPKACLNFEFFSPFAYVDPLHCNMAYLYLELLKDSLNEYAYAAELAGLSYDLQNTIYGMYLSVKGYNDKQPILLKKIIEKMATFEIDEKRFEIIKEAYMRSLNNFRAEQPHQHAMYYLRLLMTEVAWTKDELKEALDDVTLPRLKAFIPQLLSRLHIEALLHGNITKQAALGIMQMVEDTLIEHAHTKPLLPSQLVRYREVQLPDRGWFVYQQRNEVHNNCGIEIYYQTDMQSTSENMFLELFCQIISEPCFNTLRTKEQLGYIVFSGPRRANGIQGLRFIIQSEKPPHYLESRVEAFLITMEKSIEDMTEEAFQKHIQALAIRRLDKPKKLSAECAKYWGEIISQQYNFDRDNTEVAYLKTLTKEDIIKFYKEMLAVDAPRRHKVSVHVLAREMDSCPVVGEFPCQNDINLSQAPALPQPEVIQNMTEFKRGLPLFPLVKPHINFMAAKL
* marks the source's active call; other numbers are inactive results; ! = a repeat was not active.

SMILES	IDE exosite inh
Cc1cccc(-c2ccc([C@@H]3[C@H]4CN(C(=O)Cc5ccccn5)CC(=O)N4[C@H]3CO)cc2)c1	-15*
O=C(C1CCCCC1)N1CC(=O)N2[C@H](C1)[C@@H](c1ccc(C#Cc3cccc(F)c3)cc1)[C@@H]2CO	-0.09
COc1ccc(C#Cc2ccc([C@@H]3[C@H](CO)N4C(=O)CN(C(=O)Nc5ccccc5F)C[C@@H]34)cc2)cc1	3.5
COCCNC(=O)C[C@H]1C[C@H]2c3cc(NC(=O)CN(C)C)ccc3O[C@H]2[C@H](CO)O1	-0.81
COc1ccccc1-c1ccc([C@@H]2[C@H](CO)N3CCCCN(C(=O)NC4CCCC4)C[C@@H]23)cc1	-16*
COc1ccccc1-c1ccccc1[C@H]1[C@@H](C#N)N(C(=O)CN(C)C)[C@H]1CO	-0.88
O=C(NC1CCCC1)N1CC(=O)N2[C@H](CO)[C@H](c3ccc(-c4cccnc4)cc3)[C@@H]2C1	-3.4*
COc1cccc(C#Cc2ccc([C@@H]3[C@@H](CO)N4C(=O)CN(C(=O)c5ccncc5)C[C@H]34)cc2)c1	-1.5
O=C(CN1CCOCC1)N1CCCCN2[C@@H](CO)[C@H](c3ccc(C#Cc4ccccc4)cc3)[C@@H]2C1	-7.1*
O=C(Nc1ccc(C(F)(F)F)cc1)N[C@H]1C=C[C@H](CC(=O)N2CCCCC2)O[C@H]1CO	-1.7
CN1C(=O)c2cc(NS(C)(=O)=O)ccc2OC[C@@H]2O[C@@H](CC(=O)N3CCOCC3)CC[C@H]21	-1
O=C(CC1CC1)N1CC(=O)N2[C@H](CO)[C@H](c3ccc(/C=C/c4ccccc4)cc3)[C@@H]2C1	-1.5
CN(C)CC#Cc1ccc([C@H]2[C@H](CO)N3C(=O)CN(C(=O)c4ccccc4)C[C@@H]23)cc1	1.5
CS(=O)(=O)N1CC(=O)N2[C@H](CO)[C@H](c3ccc(C#CCc4ccccc4)cc3)[C@@H]2C1	0.97
Cc1ccc(-c2ccc([C@@H]3[C@@H](CO)N4C(=O)CN(C(=O)Cc5ccccn5)C[C@H]34)cc2)cc1	-1.2
O=C(c1ccc2c(c1)OCO2)N1CC(=O)N2[C@H](CO)[C@@H](c3ccc(-c4ccccc4)cc3)[C@H]2C1	0.43
COc1cc(CN2[C@@H]3CNC[C@H]2C3c2ccc(/C=C/c3ccccc3)cc2)cc(OC)c1 (stereo not given in full)	-5.5*!
COc1ccccc1-c1ccc([C@H]2[C@H]3CN(C(=O)CN4CCOCC4)CCCCN3[C@H]2CO)cc1	-2.6
CCCNC(=O)N1CC(=O)N2[C@H](CO)[C@H](c3ccc(C#Cc4ccc(F)cc4)cc3)[C@@H]2C1	-0.11
CCCC#Cc1ccc([C@H]2[C@@H](CO)N3CCCCN(Cc4cncnc4)C[C@H]23)cc1	-1.8
Cc1ccc(-c2ccc([C@H]3[C@H]4CN(C(=O)NC(C)C)CC(=O)N4[C@H]3CO)cc2)cc1	-0.62
O=C1NCCOCn2nncc2CC[C@H]1Cc1cccc(Cl)c1	-0.57
O=C(NC1CCCC1)N1CCCCN2[C@@H](CO)[C@H](c3ccc(-c4cncnc4)cc3)[C@@H]2C1	1.9
N#C[C@H]1[C@@H](c2ccc(C#Cc3ccc(F)cc3)cc2)[C@H](CO)N1C(=O)C1CCCC1	5.4
CN(C)CC#Cc1ccc([C@@H]2[C@@H](CO)N3C(=O)CN(C(=O)CN(C)C)C[C@H]23)cc1	-0.1
SMILES	IDE exosite inh
Cc1cccc(-c2ccc([C@H]3[C@@H](CO)N4CCCCN(Cc5cncnc5)C[C@@H]34)cc2)c1	-1.1
C[C@@H]1CN([C@H](C)CO)C(=O)c2cc(C3=CCCC3)cnc2O[C@@H]1CN(C)C(=O)Nc1ccc(C(F)(F)F)cc1	-0.044
COc1ccc2c3c(n(C)c2c1)[C@@H](CO)N(S(C)(=O)=O)CC31CCN(C(=O)c2ccccn2)CC1	0.68
COc1cccc(-c2ccc([C@@H]3[C@@H](CO)N4C(=O)CN(C(=O)c5ccncc5)C[C@@H]34)cc2)c1	-2.8
O=C(c1cnccn1)N1CC(=O)N2[C@H](CO)[C@@H](c3ccc(-c4ccccc4)cc3)[C@@H]2C1	-3
Cc1cccc(-c2ccc([C@@H]3[C@H](CO)N4CCCCN(S(=O)(=O)c5cccs5)C[C@@H]34)cc2)c1	-8*
C[C@@H]1CCCCO[C@@H](CN(C)S(=O)(=O)c2ccccc2)[C@@H](C)CN([C@@H](C)CO)C(=O)c2cc(NC(=O)Nc3ccc4c(c3)OCO4)ccc2O1	-0.28
CCCNC(=O)N1CC2(C1)[C@@H](c1ccccc1)[C@@H](CO)N2CC1CCOCC1	-0.21
Cc1cccc(-c2ccc([C@@H]3[C@H]4CN(CCC(F)(F)F)CCCCN4[C@H]3CO)cc2)c1	-0.049
COc1ccc(-c2ccc([C@H]3[C@H](CO)N4C(=O)CN(C(=O)C5CCC5)C[C@@H]34)cc2)cc1	1.7
CCCC#Cc1ccc([C@@H]2[C@H](CO)N3C(=O)CN(C(=O)Nc4ccccc4)C[C@@H]23)cc1	1.1
CN(C)CC(=O)N1[C@H](C#N)[C@@H](c2ccc(-c3ccc(C(=O)N(C)C)cc3)cc2)[C@@H]1CO	1.7
CCCNC(=O)N1CC(=O)N2[C@H](CO)[C@H](c3ccc(-c4ccccc4)cc3)[C@@H]2C1	-2.2
COc1cccc(-c2ccc([C@@H]3[C@H](CO)N4C(=O)CN(C(=O)CN5CCOCC5)C[C@@H]34)cc2)c1	-6.3*
O=C(c1ccccc1F)N1CC(=O)N2[C@H](CO)[C@H](c3ccc(C#Cc4ccccc4)cc3)[C@H]2C1	-2.4
CCCC#Cc1ccc([C@@H]2[C@@H](CO)N3C(=O)CN(C(=O)Nc4ccccc4F)C[C@@H]23)cc1	1.9
CC(=O)N1CCCCN2[C@H](CO)[C@H](c3ccc(-c4ccc(C)cc4)cc3)[C@H]2C1	-1.8
O=C(Cc1ccccn1)N1CC(=O)N2[C@H](CO)[C@@H](c3ccc(C#CC4CCCCC4)cc3)[C@@H]2C1	0.048
COc1cccc(-c2ccc([C@H]3[C@H]4CN(C(=O)C5CCOCC5)CC(=O)N4[C@H]3CO)cc2)c1	-0.85
Cc1ccccc1-c1ccc([C@H]2[C@H]3CN(C(=O)c4ccc(F)cc4)CC(=O)N3[C@H]2CO)cc1	-4.3*
O=C(c1ccccc1)N1CC(=O)N2[C@H](C1)[C@H](c1ccc(C#Cc3ccccc3)cc1)[C@@H]2CO	-4.3*
OC[C@H]1[C@H](c2ccc(C#CC3CCCC3)cc2)[C@@H]2CN(CCC(F)(F)F)CCCCN12	4.3
COCC#Cc1ccc([C@@H]2[C@H](CO)N3C(=O)CN(C(=O)Nc4cc(F)ccc4F)C[C@@H]23)cc1	1.9
CCCNC(=O)N1CC(=O)N2[C@H](C1)[C@H](c1ccc(C#Cc3ccc(F)cc3)cc1)[C@@H]2CO	2.6
O=C(Nc1ccccc1)N1CCCCN2[C@H](C1)[C@H](c1ccc(C#Cc3cccnc3)cc1)[C@@H]2CO	2.2
SMILES	IDE exosite inh
CC(C)NC(=O)N1CCCCN2[C@H](C1)[C@@H](c1ccc(C#C[C@@H](C)O)cc1)[C@@H]2CO	0.85
C[C@@H]1CN([C@@H](C)CO)C(=O)c2cc(NC(=O)C3CCCCC3)ccc2O[C@H]1CN(C)Cc1ccc2c(c1)OCO2	1.3
O=C(c1cnccn1)N1CC(=O)N2[C@H](CO)[C@H](c3ccc(-c4ccccc4)cc3)[C@@H]2C1	2.8
O=C(CN1CCOCC1)N1CCCCN2[C@H](CO)[C@@H](c3ccc(-c4ccccc4F)cc3)[C@H]2C1	1.6
C[C@@H]1CCCCO[C@H](CN(C)S(=O)(=O)c2ccc(F)cc2)[C@@H](C)CN([C@@H](C)CO)C(=O)c2cc(N(C)C)ccc2O1	1.5
C[C@@H]1C(=O)N[C@H](c2ccccc2)CC=CC[C@H](C)Oc2ccccc2C(=O)N1C (mixture of isomers)	-0.28
CCC(=O)N1CC2(CCN(C(=O)Nc3c(C)noc3C)CC2)c2c([nH]c3cc(OC)ccc23)[C@H]1CO	0.28
O=C(Nc1ccc(F)cc1)N1CC(=O)N2[C@H](C1)[C@H](c1ccc(C#Cc3ccc(F)cc3)cc1)[C@@H]2CO	0.49
